Source: PubChem BioAssay AID777 (Sanford-Burnham Center for Chemical Genomics, 2007)
The whole screen tested about 96,000 compounds, of which about 19,000 (20%) were called active. A selection follows. Values without a mark were called inactive.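 The calls were made as follows: active = blocking of liver enzyme CYP2C9 beyond about 50% at 5 µM (limit read from the data); inactive = the rest.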

These compounds were tested against Cytochrome P450 2C9 (Homo sapiens) (UniProt P11712) (assay: blockers of cytochrome P450 2C9 activity – biochemical, luminescence, ADME assay, primary screen (AID 777)). Details: CYP2C9 Supersomes, luciferin-H conversion, at 5 µM, stronger effect = higher value.
Sequence of Cytochrome P450 2C9 (Homo sapiens) (P11712 whole entry, looked up): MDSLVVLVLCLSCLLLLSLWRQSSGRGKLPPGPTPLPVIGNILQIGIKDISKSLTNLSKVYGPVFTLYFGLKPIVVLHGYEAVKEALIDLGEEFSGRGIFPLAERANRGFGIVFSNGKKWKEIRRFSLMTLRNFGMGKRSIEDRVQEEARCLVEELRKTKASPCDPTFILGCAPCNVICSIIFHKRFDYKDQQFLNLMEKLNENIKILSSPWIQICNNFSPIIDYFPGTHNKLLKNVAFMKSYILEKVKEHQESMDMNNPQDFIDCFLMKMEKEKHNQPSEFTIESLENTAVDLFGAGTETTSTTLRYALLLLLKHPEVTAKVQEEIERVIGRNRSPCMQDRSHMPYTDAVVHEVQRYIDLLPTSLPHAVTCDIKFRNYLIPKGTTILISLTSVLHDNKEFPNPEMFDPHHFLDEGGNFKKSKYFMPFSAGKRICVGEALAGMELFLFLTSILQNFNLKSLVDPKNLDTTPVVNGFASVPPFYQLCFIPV

| Compound | inhibition |
| --- | --- |
| Cc1ccc(-n2c(C)cc(/C=N/Nc3ccc([N+](=O)[O-])cn3)c2C)c(C)c1 | 13.3% |
| Cn1c(-c2sc3cc(C(F)(F)F)cnc3c2-c2ccccc2)n[nH]c1=S | 51.7% (active) |
| CC(=O)C1=C(O)C(=O)N(c2ccc(S(N)(=O)=O)cc2)C1c1ccccc1F (configuration not stated) | 62.8% (active) |
| CC(C)CC[n+]1ccn(C2=C([O-])c3ccccc3C(=O)/C2=N\S(=O)(=O)c2ccccc2)c1 | 40.4% |
| CCC(=O)N1c2ccc(S(=O)(=O)CCC(=O)N3CCN(c4ccccc4)CC3)cc2CC1C (configuration not stated) | 49% |
| COc1ccc(-c2cn(-c3ccc(C)cc3)c(=O)n2CC(=O)Nc2ccc(OC)c(OC)c2)cc1 | 80.5% (active) |
| Cn1c(SCc2c(F)cccc2Cl)nnc1-c1cnccn1 | -6% |
| Fc1ccccc1CCNc1nnnn1-c1ccccc1 | 31.4% |
| c1cc(-n2cnnn2)ccc1NC1=NCCC1 | -26.8% |
| CCC(C)NC(=O)c1c(N)n(/N=C/c2cccs2)c2nc3ccccc3nc12 (configuration not stated) | 17.2% |
| CN(C(=O)CSc1nc(C2CC2)nc2ccccc12)c1nc(-c2ccccc2)cs1 | 39.9% |
| S=C(NCCC1=CCCCC1)Nc1ccccc1 | 14.4% |
| Cc1nn(CC(=O)Nc2ccc3c(c2)nc(CN2CCCCC2)n3C)c(=O)c2ccccc12 | 16.1% |
| COc1cccc(OC)c1C(=O)Nc1nnc(C(C)C)s1 | 20.1% |
| O=C(CSc1nnc(-c2cccs2)n1-c1ccccc1)N1CCN(C(=O)c2ccco2)CC1 | 23.6% |
| O=C1CC(C(F)(F)C(F)(F)C(F)(F)C(F)(F)F)=Nc2ccccc2N1 | 9% |
| CCOC(=O)CSc1nc2c(c(=O)n(Cc3ccccc3Cl)c(=O)n2C)n1C | -7.5% |
| COC(=O)c1ccc(NC(=O)c2ccco2)cc1 | 24% |
| Cc1cccc(N(CC(O)CN(C)C)S(=O)(=O)c2ccccc2)c1 (configuration not stated) | 7.4% |
| CCOc1cccc(NC(=O)C2CCCN(S(=O)(=O)c3ccc(OC)cc3)C2)c1 (configuration not stated) | 21.3% |
| COc1cccc(C(CC(=O)NCCN2CCOCC2)NS(=O)(=O)c2ccc(C)cc2)c1OC (configuration not stated) | -7.3% |
| COc1ccc(C(=O)n2nc(-c3ccc(C)cc3)nc2N)cc1OC | -9.5% |

| Compound | inhibition |
| --- | --- |
| COc1cnc(SCc2ccc(Cl)c(Cl)c2)nc1Cl | 16.5% |
| Cc1cccc(C)c1NC1=NC(=S)N(c2ccc(N(C)C)cc2)C1(C)C | -27.7% |
| CCNC(=S)Nc1cccc(Cl)c1C | 16% |
| CCC(c1nnnn1Cc1ccco1)N(CCc1ccccc1)Cc1cc2ccc(OC)cc2[nH]c1=O (configuration not stated) | 91.9% (active) |
| CC(=O)NS(=O)(=O)c1ccccc1 | 0.2% |
| O=C(COc1ccccc1)NCCc1nc2ccccc2[nH]1 | 28.6% |
| Oc1ccc(Cl)cc1/C=N/c1nc2ccccc2[nH]1 | -15.4% |
| COCCOC(=O)C1=C(C)NC(=O)CC1c1cc2c(cc1Br)OCO2 (configuration not stated) | 8.2% |
| COc1ccc(-c2noc(-c3cccc(OC)c3OC)n2)cc1OC | -101% |
| Cc1cc(C(=O)COC(=O)c2cccs2)c(C)n1-c1c(C)n(C)n(-c2ccccc2)c1=O | 15.4% |
| O=C(Nc1cccnc1)c1noc2c1CCCCC2 | 33.5% |
| CCn1cc(C(=O)NCC2CCCO2)c(=O)c2cc(S(=O)(=O)N3CCCCC3)ccc21 (configuration not stated) | 44% |
| C=CCN1C(=O)C(Cc2cccc(Cl)c2)S/C1=N/N=C/c1ccco1 (configuration not stated) | -2.7% |
| Cc1ccc(-c2noc(CSc3nnc(-c4ccncc4)n3-c3ccc(F)cc3)n2)cc1 | 70.7% (active) |
| CC(C)(C)c1ccc(NC(=O)NCc2ccco2)cc1 | -17.8% |
| O=C(NC1CC1)c1ccc2c(c1)NC(=O)c1ccccc1S2 | 11.1% |
| COc1cc(=O)[nH]c(=O)n1C(=O)Cc1ccccc1 | 11.7% |
| O=C(CSc1nnc(-c2ccoc2)o1)N1CCOCC1 | -12.9% |
| CC(=O)c1c(C)[nH]c(C(=O)NCc2ccc(C)cc2)c1C | 49.2% |
| COc1ccc2[nH]c(=O)c(CN(CC3CCCO3)C(=O)Nc3ccccc3)cc2c1 (configuration not stated) | 19.4% |
| Cc1ccc(-n2ccc(=O)c(C(=O)O)n2)cc1 | 54% (active) |
| Cc1cc2nc(-c3ccc(NC(=O)c4cccnc4)cc3)oc2cc1C | 7.6% |

| Compound | inhibition |
| --- | --- |
| Cc1ccc(N(Cc2ccc(C(=O)Nc3ccccc3C(=O)NCc3ccco3)cc2)S(C)(=O)=O)cc1C | 72% (active) |
| CCCCCN1CC(O)=C(c2nc(-c3ccc(Cl)cc3)cs2)C1=N | 62.1% (active) |
| Cc1cc(NC(=O)c2cc(-c3cccs3)on2)nn1Cc1ccc(Cl)cc1 | -17.2% |
| CCC(=O)NC(Nc1nc2ccc(C)cc2s1)(C(=O)OC)C(F)(F)F (configuration not stated) | 97% (active) |
| CCCOc1ccc2c3c(c(=O)oc2c1OCCC)CCC3 | -0.6% |
| Cc1ccc(-c2c3c(=O)n(C)c(=O)n(C)c3cn2-n2cnnc2)cc1 | -7.5% |
| O=C(Nc1ncc2c(n1)CC(c1ccco1)CC2=O)c1ccc(Cl)cc1 (configuration not stated) | 31.2% |
| CCNc1nc(NCC)nc(N(C)n2cnnc2)n1 | 15.7% |
| CCCCNC(=O)CSc1nc2ccc(NC(=O)CSc3nnc(COc4ccccc4C)n3C)cc2s1 | 75.1% (active) |
| Cc1ccccc1C(=O)N1CCC(C(=O)Nc2ccc(S(=O)(=O)N(C)C(C)C)cc2)CC1 | 61.2% (active) |
| O=C(COc1ccc(Cl)cc1)N1CCN(S(=O)(=O)c2ccc(Cl)cc2)CC1 | 0.1% |
| S=C(NCc1ccc(Cl)cc1)NC12CC3CC(CC(C3)C1)C2 | 49.3% |
| CCN1CCN(C(=O)/C=C\C(=O)O)CC1 | -4.2% |
| O=C(c1cnn2ccccc12)N1CCc2ccccc21 | -42.7% |
| Cc1ccc2c(c1)N(C(=O)CCC(=O)N1CCc3ccccc3C1)CCO2 | 13.6% |
| COC(=O)/C(=C\Nc1ccccc1)NC(=O)c1ccc(Cl)cc1Cl | 33.9% |
| Cc1c(C(=O)OC(C)C)sc(NC(=O)c2cccnc2)c1C#N | 95.4% (active) |
| Cc1ccc(NC(=O)CCN2CCc3ccccc3C2)cc1 | 11.4% |
| CCOC(=O)c1c(N)sc(C(C)=O)c1C | 25.8% |
| O=C(Cc1c(F)cccc1Cl)N1CCN(C(=O)c2ccco2)CC1 | 11.7% |
| CCCN1C(=O)C(NS(=O)(=O)c2ccc(N)cc2)(C(F)(F)F)C(C(=O)OC)=C1C (configuration not stated) | -3.4% |
| CC(=O)c1cc(C#N)c(SCC(=O)C(C)(C)C)nc1C | 22.5% |

| Compound | inhibition |
| --- | --- |
| CCCC(=O)N=c1sc2cccc(F)c2n1C | 14.7% |
| C=C1c2cc(CC)ccc2NC(=O)N1c1ccc(C)cc1 | 10.6% |
| Cc1cc(=O)oc2cc(OC(C)C(=O)Nc3ccc(N4CCOCC4)cc3)ccc12 (configuration not stated) | -6.3% |
| O=C(O)C1CCN(S(=O)(=O)N2CCOCC2)CC1 | 3.6% |
| COc1ccc(S(=O)(=O)N2CCOCC2)cc1C(=O)Nc1nc2ccccc2s1 | -3.9% |
| CCOC(=O)Cn1c(N)c(C(=O)OC)sc1=S | 57.8% (active) |
| c1ccc(CSc2nnc(-c3ccco3)c(-c3ccco3)n2)cc1 | 72.9% (active) |
| COc1ccc(CCN(C)C(=O)C2CCCN(Cc3ccc(OC)c(OC)c3)C2)cc1OC (configuration not stated) | 27.1% |
| CC(=O)c1cc(NC(=O)c2ccccc2)c(=O)oc1/C=C/N(C)C | 46.8% |
| NS(=O)(=O)c1cccnc1Nc1cccc(Cl)c1 | 5.6% |
| CC1(C)CC(=O)C2=C(C1)N=C1SCCC(=O)N1C2c1ccc(C(F)(F)F)cc1 (configuration not stated) | -19.2% |
| CCOC(=O)c1cc2occc2n1CC(=O)N1CCN(C(=O)c2ccco2)CC1 | 3.7% |
| Cn1nc(-c2ccccc2)c(-c2nc(-c3ccc(Cl)cc3)no2)c1Cl | 0.9% |
| Cc1cccc(NC(=O)CN2C(=O)CNC2=O)c1 | -16.3% |
| CC(=O)Nc1ccc(S(=O)(=O)N2CCCC2C(=O)O)cc1 (configuration not stated) | -11.7% |
| O=C(O)C1CCCN1S(=O)(=O)c1ccc2c(c1)CCC2 (configuration not stated) | -48.8% |
| COc1ccc(Cn2cccc(NC(=O)Nc3ccc(C#N)cc3)c2=O)cc1 | 14.3% |
| Cc1ccccc1NC(=O)c1ccccc1NS(=O)(=O)c1cccc2cccnc12 | 45.1% |
| Cc1cc(NC(=O)COn2nnc3ccccc32)no1 | 24.9% |
| CCCCNC(=O)CCNC(=O)c1ccc(C(C)(C)C)cc1 | 41.3% |
| Cc1cc(N)n2nc(-c3ccc(C(C)(C)C)cc3)cc2n1 | 38.3% |
| O=c1[nH]nc(Cc2ccccn2)c2ccccc12 | -9.2% |

| Compound | inhibition |
| --- | --- |
| COc1ccc(CCNC(=O)CSc2nc(C)nc3c2oc2ccccc23)cc1OC | 58% (active) |
| COC(=O)C(C)C1Sc2ccccc2NC1=O (configuration not stated) | 2.8% |
| CCOc1cccc(=O)c2c(C)n(CC3CCCO3)c(C)c12 (configuration not stated) | 59.7% (active) |
| CCOC(=O)c1ccc(-c2ccc(C(=O)Nc3cccnc3)o2)cc1 | 14.6% |
| O=C1c2oc3ccc(Br)cc3c(=O)c2C(c2cccc(F)c2)N1CCO (configuration not stated) | 23.9% |
| O=C(CS(=O)(=O)Cc1ccccc1)NCC1CCCO1 (configuration not stated) | -17.4% |
| CC1(C)Cc2c(sc3nc4n(c(=N)c23)CCCCC4)CO1 | 3.2% |
| CC1CCCN(c2ccc(C(=O)NCCc3ccccc3)cn2)C1 (configuration not stated) | 80.7% (active) |
| COc1ccc(-n2nnnc2SCC(=O)c2ccc(OC)c(OC)c2)cc1 | 45.6% |
| CC1(C)CC(=O)C=C(NCc2ccncc2)C1 | 7.3% |
| CCOC(=O)c1c(N)c(C#N)nn1-c1ccccc1C(=O)OC | -2.3% |
| Cc1cc(C(F)F)n2nc(C(=O)Nc3ccc(S(=O)(=O)NC45CC6CC(CC(C6)C4)C5)cc3)nc2n1 | 24.7% |
| CCNS(=O)(=O)c1ccc(NC(=O)Nc2cccc(OC)c2)cc1 | 59.5% (active) |
| C=CCNc1nnc(SCC(=O)N2CCCCC2)c2ccccc12 | -25.8% |
| Cc1ccn2cc(C(=O)NC3CCN(Cc4ccccc4)CC3)nc2c1 | 16.4% |
| COc1ccccc1C1=Nc2cccc3cccc(c23)N1 | 24% |
| COc1ccccc1N=C1SC(C)CN1C(=O)C1CCC1 (configuration not stated) | -6.6% |
| O=C(NCCCNCc1ccccc1)c1ccc(/C=N/O)nc1 | -11.5% |
| O=C(CSc1nnc(-c2cccs2)n1-c1ccccc1)NCc1ccco1 | 70.7% (active) |
